# Results as given in PubChem BioAssay.
# For part of these data: Results with a measured potency or affinity are listed apart. Activity calls are given as the source filed them.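 How the source made its calls, unless noted: active means earlier screen potentiator hit that boosts the TRPC4 ion channel at some dose, with a dose response; inactive means no potentiation, no dose response, or not a prior hit.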
# What was measured:
# [1] = tested on: TRPC4 beta (transient receptor potential cation channel C4), mouse; test: TRPC4 cation channel opening, retest – cell-based, Fluo4 calcium, HEK293 TRPC4beta/mu-opioid, duplicates, 10 µM, confirmation (AID 2426;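 active means fluorescence ratio normalized to control raised more than 50% in primary screen plus both repeat runs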); conditions: Fluo4 calcium fluorescence, at 10 µM; hits give high values
# [2] = tested on: transient receptor potential cation channel C4 beta (TRPC4), mouse; test: TRPC4 cation channel opening, second retest – cell-based, second round, Fluo4, HEK293 TRPC4beta/mu-opioid, 1 µM, confirmation (AID 2461;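 active means primary screen active and over 50% activation in each of two duplicate runs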); conditions: Fluo4 calcium fluorescence, at 1 µM; hits give high values
# [3] = tested on: TRPC4 (transient receptor potential cation channel C4 beta), mouse; test: potentiation of DAMGO EC20 TRPC4 response – cell-based, second round, Fluo-4, HEK293 TRPC4beta/mu-opioid, 1 µM, confirmation (AID 2554;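 active means primary screen hit whose fluorescence ratio, in both repeats, exceeds the weak agonist control mean by 3 SD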); conditions: DAMGO EC20, Fluo-4 calcium flux, at 1 µM; hits give high values
# [4] = tested on: TRPC4 beta (transient receptor potential cation channel C4), mouse; test: potentiation of DAMGO EC20 TRPC4 response – cell-based, Fluo-4, HEK293 TRPC4beta/mu-opioid, confirmation (AID 2555;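 active means primary screen hit whose calcium fluorescence ratio, in both repeats, exceeds the weak agonist control mean by 3 SD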); conditions: DAMGO EC20, Fluo-4 calcium flux, at 10 µM; hits give high values
# [5] = target: Short transient receptor potential channel 4 (Mus musculus) (UniProt Q9QUQ5); test: blockers of DAMGO-evoked TRPC4 calcium flux – cell-based, Fluo4, HEK293 TRPC4beta/mu-opioid, confirmation (AID 2636;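 active means calcium signal cut by more than 3 SD below the full-agonist control yet still positive, in both repeats and the earlier primary screen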); conditions: at 10 µM; hits give high values
# [6] = target: Short transient receptor potential channel 4 (Mus musculus) (UniProt Q9QUQ5); test: blockers of DAMGO-evoked TRPC4 calcium flux – cell-based, second round, Fluo4, HEK293 TRPC4beta/mu-opioid, 1 µM, confirmation (AID 2637;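 active means calcium signal ratio cut to more than 3 SD under the fully stimulated control mean yet still positive, in both repeats and the primary screen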); conditions: at 1 µM; hits give high values
# [7] = target: Short transient receptor potential channel 4 (Mus musculus) (UniProt Q9QUQ5); test: calcium entry via TRPC4 opening agents – cell-based, HEK293 TRPC4/mu-opioid, Fluo-4 calcium, dose response (AID 434937;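 active means primary screen activator hit with a dose response curve and TRPC4 channel activation at any tested dose; inactive means no activation, no dose response, or not a primary hit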)
# [8] = target: Short transient receptor potential channel 4 (Mus musculus) (UniProt Q9QUQ5); test: potentiation of DAMGO-evoked TRPC4 calcium signal – cell-based, HEK293 TRPC4/mu-opioid, Fluo-4 calcium, EC20 DAMGO, dose response (AID 434941);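 further: calcium entry triggered by an EC20 dose of DAMGO at the co-expressed mu-opioid receptor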
# [9] = target: Short transient receptor potential channel 4 (Mus musculus) (UniProt Q9QUQ5); test: block of DAMGO-driven TRPC4 calcium entry – cell-based, HEK293 TRPC4/mu-opioid, Fluo-4 calcium, dose response (AID 434942;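 active means primary screen inhibitor hit that blocks the TRPC4 channel at some tested dose, yielding a dose curve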)
# [10] = target: Short transient receptor potential channel 6 (Mus musculus) (UniProt Q61143); test: TRPC6 blockade by TRPC4 inhibitor hits – cell-based, HEK293, membrane potential dye, duplicate, selectivity assay for TRPC4 inhibitor project, confirmation (AID 434948;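 active means active in primary screen and both duplicates, each dropping signal beyond three positive-control SD with fluorescence still positive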); conditions: HEK293 TRPC6, membrane potential dye fluorescence, at 10 µM, stimulated with maximal-effect acetylcholine; hits give high values
# [11] = target: Short transient receptor potential channel 6 (Mus musculus) (UniProt Q61143); test: TRPC6 opening by TRPC4 activator hits – cell-based, HEK293, membrane potential dye, duplicate, selectivity assay for TRPC4 activator project, confirmation (AID 434950;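 active means membrane potential signal rise above negative control mean plus 3 SD in both duplicates, also active in the earlier TRPC4 screen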;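 on activation: 0% = buffer only wells and 100% = acetylcholine maximal-effect wells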); conditions: HEK293 TRPC6, membrane potential fluorescence, at 10 µM; activation: hits give high values; outcome: activation
# [12] = target: Short transient receptor potential channel 6 (Mus musculus) (UniProt Q61143); test: positive modulators of mouse TRPC6 channel – HEK293 cells, membrane potential dye, duplicate, selectivity assay for TRPC4 potentiator project, confirmation (AID 434952;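 active means compound raising the membrane signal above positive-control mean plus 3 SD in both repeats, and a primary screen hit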); conditions: HEK293 TRPC6, membrane potential dye fluorescence, at 10 µM, maximal acetylcholine added after compound; hits give high values
# [13] = target: Short transient receptor potential channel 4 (Mus musculus) (UniProt Q9QUQ5); test: calcium flux activators in TRPC4/5HT1a cells, counter-screen for TRPC4 activator project, cell-based, second counter screen, HEK293 TRPC4/5HT1a, Fluo-4 (AID 434977;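 active means calcium signal rise above buffer-control mean plus 5 SD in both duplicates, and also a hit in the primary screen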); conditions: Fluo-4 calcium flux, at 10 µM; hits give high values
# [14] = serotonin-gated TRPC4 signal block – cell-based, second counter screen, HEK293 TRPC4/5HT1a, Fluo-4, counter-screen for TRPC4 inhibitor project, confirmation (AID 434978;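 active means primary screen active whose calcium signal fell more than 3 SD beyond the full-serotonin control mean in both duplicate plates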;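 further: serotonin given first at submaximal then at maximal dose after compound preincubation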); conditions: Fluo-4 calcium flux, at 10 µM, serotonin added to trigger calcium flux; hits give high values
# [15] = tested on: TRPC4 (mouse), co-expressed with 5HT1a in HEK293; test: enhancement of serotonin-evoked TRPC4 response – cell-based, second counter screen, HEK293 TRPC4/5HT1a, Fluo-4, counter-screen for TRPC4 potentiator project, confirmation (AID 434979;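 active means signal rise over 3 SD above mean of control wells given weak agonist, in both repeats and first screen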); conditions: Fluo-4 calcium flux, at 10 µM, serotonin added at its EC20 dose; hits give high values
# [16] = nonspecific calcium rise without TRPC4 – cell-based, HEK293 mu-opioid receptor line, counter-screen for TRPC4 activator project, confirmation (AID 449723;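 active means hit in primary screen, with calcium signal over 5 SD above buffer well mean in both duplicates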;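 further: counter screen cells carry the mu-opioid receptor alone and lack TRPC4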); conditions: HEK293 mu-opioid cells, Fluo-4 calcium fluorescence, at 10 µM; hits give high values
# [17] = nonspecific potentiation of DAMGO calcium response – cell-based, HEK293 mu-opioid receptor line, counter-screen for TRPC4 allosteric potentiator project, confirmation (AID 449724;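 active means calcium signal rise more than 3 SD above the low-dose agonist control mean, in both duplicate plates and the primary screen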); conditions: HEK293 mu-opioid receptor cells, Fluo-4 calcium flux, at 10 µM, compound added before EC20 DAMGO stimulus; hits give high values
# Sequence of Short transient receptor potential channel 4 (Mus musculus) (Q9QUQ5 whole entry, looked up): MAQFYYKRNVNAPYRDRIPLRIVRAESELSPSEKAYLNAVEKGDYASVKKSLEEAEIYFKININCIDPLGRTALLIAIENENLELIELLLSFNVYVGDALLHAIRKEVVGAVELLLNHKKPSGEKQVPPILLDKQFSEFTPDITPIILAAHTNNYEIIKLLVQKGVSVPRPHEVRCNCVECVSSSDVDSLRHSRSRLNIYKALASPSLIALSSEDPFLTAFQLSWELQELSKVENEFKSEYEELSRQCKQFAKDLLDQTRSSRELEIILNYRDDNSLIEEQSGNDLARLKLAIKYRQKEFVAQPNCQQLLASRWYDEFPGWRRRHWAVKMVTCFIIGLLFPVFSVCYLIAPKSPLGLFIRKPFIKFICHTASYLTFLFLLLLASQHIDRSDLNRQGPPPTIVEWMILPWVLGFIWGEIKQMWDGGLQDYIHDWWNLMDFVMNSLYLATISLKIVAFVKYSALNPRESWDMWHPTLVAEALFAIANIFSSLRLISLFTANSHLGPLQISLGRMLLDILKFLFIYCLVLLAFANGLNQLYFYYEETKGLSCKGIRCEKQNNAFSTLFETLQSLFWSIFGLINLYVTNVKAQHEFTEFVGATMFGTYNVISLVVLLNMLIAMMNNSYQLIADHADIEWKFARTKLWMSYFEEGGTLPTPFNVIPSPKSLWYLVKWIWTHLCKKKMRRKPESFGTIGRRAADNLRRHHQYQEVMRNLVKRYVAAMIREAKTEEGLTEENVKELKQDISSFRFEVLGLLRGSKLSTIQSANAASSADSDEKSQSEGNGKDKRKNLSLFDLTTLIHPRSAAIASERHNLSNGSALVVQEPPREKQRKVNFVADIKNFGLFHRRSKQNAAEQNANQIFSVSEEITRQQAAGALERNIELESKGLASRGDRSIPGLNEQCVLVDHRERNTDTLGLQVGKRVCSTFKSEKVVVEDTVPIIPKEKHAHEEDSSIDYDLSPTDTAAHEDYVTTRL
# Sequence of Short transient receptor potential channel 6 (Mus musculus) (Q61143 whole entry, looked up): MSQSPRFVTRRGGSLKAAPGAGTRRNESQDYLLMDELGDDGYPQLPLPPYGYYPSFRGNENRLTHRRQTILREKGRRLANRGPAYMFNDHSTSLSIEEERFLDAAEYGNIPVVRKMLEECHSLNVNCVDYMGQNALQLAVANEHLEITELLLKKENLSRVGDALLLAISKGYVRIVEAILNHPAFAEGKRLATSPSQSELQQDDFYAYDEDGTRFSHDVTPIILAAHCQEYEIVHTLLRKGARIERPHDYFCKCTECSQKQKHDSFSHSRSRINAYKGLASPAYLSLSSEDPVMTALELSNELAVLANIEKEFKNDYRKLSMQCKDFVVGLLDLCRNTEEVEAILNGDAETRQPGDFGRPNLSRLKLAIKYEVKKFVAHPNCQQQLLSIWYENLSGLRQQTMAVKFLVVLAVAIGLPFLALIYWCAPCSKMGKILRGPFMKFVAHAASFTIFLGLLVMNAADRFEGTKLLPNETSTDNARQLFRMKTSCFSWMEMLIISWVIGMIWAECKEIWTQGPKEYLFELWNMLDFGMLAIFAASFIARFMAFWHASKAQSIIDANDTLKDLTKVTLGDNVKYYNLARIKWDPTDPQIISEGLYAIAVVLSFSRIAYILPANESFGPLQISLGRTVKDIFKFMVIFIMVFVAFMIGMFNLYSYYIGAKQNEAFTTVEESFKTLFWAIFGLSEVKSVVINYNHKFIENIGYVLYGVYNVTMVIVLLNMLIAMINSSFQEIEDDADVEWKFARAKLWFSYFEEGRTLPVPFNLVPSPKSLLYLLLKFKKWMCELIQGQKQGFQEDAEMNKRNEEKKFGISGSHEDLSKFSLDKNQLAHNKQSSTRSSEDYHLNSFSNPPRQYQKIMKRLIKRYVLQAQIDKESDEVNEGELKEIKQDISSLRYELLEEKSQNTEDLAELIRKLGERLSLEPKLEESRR
structure (smiles),measurement,setting,value
Cc1ccc(NC(=O)C2CCC(CNC(=O)[C@@H]3Cc4ccccc4CN3)CC2)cc1 (stereo not given in full),outcome,[1],inactive
same,outcome,[2],inactive
same,outcome,[3],inactive
same,outcome,[4],inactive
same,outcome,[5],inactive
same,outcome,[6],inactive
same,outcome,[7],inactive
same,outcome,[8],inactive
same,outcome,[9],inactive
same,outcome,[10],inactive
same,outcome,[11],inactive
same,outcome,[12],inactive
same,outcome,[13],inactive
same,outcome,[14],inactive
same,outcome,[15],inactive
same,outcome,[16],inactive
same,outcome,[17],inactive
Cc1ccc(C(=O)Nc2ccccc2C(=O)N2CC3(C)CC2CC(C)(C)C3)cc1 (stereo not given),outcome,[1],inactive
same,outcome,[2],inactive
same,outcome,[3],inactive
same,outcome,[4],inactive
same,outcome,[5],inactive
same,outcome,[6],inactive
same,outcome,[7],inactive
same,outcome,[8],inactive
same,outcome,[9],inactive
same,outcome,[10],inactive
same,outcome,[11],inactive
same,outcome,[12],inactive
same,outcome,[13],inactive
same,outcome,[14],inactive
same,outcome,[15],inactive
same,outcome,[16],inactive
same,outcome,[17],inactive
O=c1oc2ccccc2c(O)c1/C=C1\C=Nc2ccccc21,outcome,[1],inactive
same,outcome,[2],inactive
same,outcome,[3],inactive
same,outcome,[4],inactive
same,outcome,[5],inactive
same,outcome,[6],inactive
same,outcome,[7],inactive
same,outcome,[8],inactive
same,outcome,[9],inactive
same,outcome,[10],inactive
same,activation,[11],32.5% (active)
same,outcome,[12],inactive
same,outcome,[13],inactive
same,outcome,[14],inactive
same,outcome,[15],inactive
same,outcome,[16],inactive
same,outcome,[17],inactive
COc1ccc(/C=N/n2c(SC)nnc2-c2ccccc2)cc1C,outcome,[1],inactive
same,outcome,[2],inactive
same,outcome,[3],inactive
same,potentiation,[4],9% (active)
same,outcome,[5],inactive
same,outcome,[6],inactive
same,outcome,[7],inactive
same,outcome,[8],inactive
same,outcome,[9],inactive
same,outcome,[10],inactive
same,outcome,[11],inactive
same,outcome,[12],inactive
same,outcome,[13],inactive
same,outcome,[14],inactive
same,potentiation,[15],20.6% (active)
same,outcome,[16],inactive
same,outcome,[17],inactive
CCCC(=O)Nc1c(-c2ccccc2)c(=O)c(C)nn1-c1ccc(Cl)cc1,outcome,[1],inactive
same,outcome,[2],inactive
same,outcome,[3],inactive
same,outcome,[4],inactive
same,outcome,[5],inactive
same,outcome,[6],inactive
same,outcome,[7],inactive
same,outcome,[8],inactive
same,outcome,[9],inactive
same,outcome,[10],inactive
same,activation,[11],33.5% (active)
same,outcome,[12],inactive
same,outcome,[13],inactive
same,outcome,[14],inactive
same,outcome,[15],inactive
same,outcome,[16],inactive
same,outcome,[17],inactive
CSc1ccc(S(=O)(=O)NCC(=O)OCC(=O)N(C)Cc2ccccc2)cc1[N+](=O)[O-],outcome,[1],inactive
same,outcome,[2],inactive
same,outcome,[3],inactive
same,outcome,[4],inactive
same,outcome,[5],inactive
same,outcome,[6],inactive
same,outcome,[7],inactive
same,outcome,[8],inactive
same,outcome,[9],inactive
same,outcome,[10],inactive
same,outcome,[11],inactive
same,outcome,[12],inactive
same,outcome,[13],inactive
same,outcome,[14],inactive
same,outcome,[15],inactive
same,outcome,[16],inactive
same,outcome,[17],inactive
Cc1ccc(Cl)cc1N1CCN(Cc2nc3ccsc3c(=O)[nH]2)CC1,outcome,[1],inactive
same,outcome,[2],inactive
same,outcome,[3],inactive
same,potentiation,[4],25% (active)
same,outcome,[5],inactive
same,outcome,[6],inactive
same,outcome,[7],inactive
same,outcome,[8],inactive
same,outcome,[9],inactive
same,outcome,[10],inactive
same,outcome,[11],inactive
same,outcome,[12],inactive
same,outcome,[13],inactive
same,outcome,[14],inactive
same,outcome,[15],inactive
same,outcome,[16],inactive
same,outcome,[17],inactive
Cc1ccc(SC(CC(=O)c2ccc(C(C)(C)C)cc2)C(=O)O)cc1 (stereo not given),outcome,[1],inactive
same,outcome,[2],inactive
same,outcome,[3],inactive
same,outcome,[4],inactive
same,outcome,[5],inactive
same,outcome,[6],inactive
same,outcome,[7],inactive
same,outcome,[8],inactive
same,outcome,[9],inactive
same,outcome,[10],inactive
same,outcome,[11],inactive
same,outcome,[12],inactive
same,outcome,[13],inactive
same,outcome,[14],inactive
same,outcome,[15],inactive
same,outcome,[16],inactive
same,outcome,[17],inactive
O=C(Nc1ccc([N+](=O)[O-])cn1)C1CCCCC1,outcome,[1],inactive
same,outcome,[2],inactive
same,outcome,[3],inactive
same,outcome,[4],inactive
same,outcome,[5],inactive
same,outcome,[6],inactive
same,outcome,[7],inactive
same,outcome,[8],inactive
same,outcome,[9],inactive
same,outcome,[10],inactive
same,outcome,[11],inactive
same,outcome,[12],inactive
same,outcome,[13],inactive
same,outcome,[14],inactive
same,outcome,[15],inactive
same,outcome,[16],inactive
same,outcome,[17],inactive
COc1ccc(NS(=O)(=O)c2csc(C(N)=O)c2)cc1OC,outcome,[1],inactive
same,outcome,[2],inactive
same,outcome,[3],inactive
same,outcome,[4],inactive
same,outcome,[5],inactive
same,outcome,[6],inactive
same,outcome,[7],inactive
same,outcome,[8],inactive
same,outcome,[9],inactive
same,outcome,[10],inactive
same,outcome,[11],inactive
same,outcome,[12],inactive
same,outcome,[13],inactive
same,outcome,[14],inactive
same,potentiation,[15],12.9% (active)
same,outcome,[16],inactive
same,outcome,[17],inactive
CC(C)Oc1ccccc1C1CC(=O)Nc2cc3c(cc21)OCCO3 (stereo not given),outcome,[1],inactive
same,outcome,[2],inactive
same,outcome,[3],inactive
same,potentiation,[4],44% (active)
same,outcome,[5],inactive
same,outcome,[6],inactive
same,outcome,[7],inactive
same,outcome,[8],inactive
same,outcome,[9],inactive
same,outcome,[10],inactive
same,outcome,[11],inactive
same,outcome,[12],inactive
same,outcome,[13],inactive
same,outcome,[14],inactive
same,potentiation,[15],96.2% (active)
same,outcome,[16],inactive
same,outcome,[17],inactive
O=C(Nc1ccc(Cl)c(Cl)c1)N(CCCN1CCOCC1)Cc1cccs1,outcome,[1],inactive
same,outcome,[2],inactive
same,outcome,[3],inactive
same,outcome,[4],inactive
same,outcome,[5],inactive
same,outcome,[6],inactive
same,outcome,[7],inactive
same,outcome,[8],inactive
same,outcome,[9],inactive
same,outcome,[10],inactive
same,outcome,[11],inactive
same,outcome,[12],inactive
same,outcome,[13],inactive
same,outcome,[14],inactive
same,outcome,[15],inactive
same,outcome,[16],inactive
same,outcome,[17],inactive
O=C(NN/C(=N/S(=O)(=O)c1ccc(Cl)cc1)c1ccccc1)c1cccc(Cl)c1,outcome,[1],inactive
same,outcome,[2],inactive
same,outcome,[3],inactive
same,outcome,[4],inactive
same,inhibition,[5],70% (active)
same,outcome,[6],inactive
same,outcome,[7],inactive
same,outcome,[8],inactive
same,outcome,[9],inactive
same,outcome,[10],inactive
same,outcome,[11],inactive
same,outcome,[12],inactive
same,outcome,[13],inactive
same,outcome,[14],inactive
same,outcome,[15],inactive
same,outcome,[16],inactive
same,outcome,[17],inactive
c1ccc(CN2CCN(c3nc4ccccc4s3)CC2)cc1,outcome,[1],inactive
same,outcome,[2],inactive
same,outcome,[3],inactive
same,potentiation,[4],9% (active)
same,outcome,[5],inactive
same,outcome,[6],inactive
same,outcome,[7],inactive
same,outcome,[8],inactive
same,outcome,[9],inactive
same,outcome,[10],inactive
same,outcome,[11],inactive
same,outcome,[12],inactive
same,outcome,[13],inactive
same,outcome,[14],inactive
same,potentiation,[15],14.8% (active)
same,outcome,[16],inactive
same,outcome,[17],inactive
Cc1cc(C)c(C)c(OCCCOc2cccc3cccnc23)c1,outcome,[1],inactive
same,outcome,[2],inactive
same,outcome,[3],inactive
same,outcome,[4],inactive
same,outcome,[5],inactive
same,outcome,[6],inactive
same,outcome,[7],inactive
same,outcome,[8],inactive
same,outcome,[9],inactive
same,outcome,[10],inactive
same,outcome,[11],inactive
same,outcome,[12],inactive
same,outcome,[13],inactive
same,outcome,[14],inactive
same,potentiation,[15],19% (active)
same,outcome,[16],inactive
same,outcome,[17],inactive
